Measured values reported in the OligoGym collection.

Biological target: ADRA2B
Test: pooled miR-30 sensor sort-seq; sequence = guide strand
Conditions: shRNA
Also: reference of the scale not given here.

Question: Which sensor-assay potency score (higher = more potent) does the source give for TACTCTGGCCTCAACAACCCAC here?
Answer: -0.575

Question: TCATCTTAGACTGTTGCCGAGG was tested. Which sensor-assay potency score (higher = more potent) did it give?
Answer: -0.739

Question: With TTCCAAATCTAGCAGGTCCATC as the sequence, how does the sensor-assay potency score (higher = more potent) read?
Answer: -1.43

Question: Which sensor-assay potency score (higher = more potent) does the source give for TTTATTGATAAAATAGCTCAGA here?
Answer: -0.103

Question: Which sensor-assay potency score (higher = more potent) does the source give for AAGGTGAAGCGCTTCTCCCGGG here?
Answer: -0.311

Question: For TAGCGTAATAACTCAGACCTTT, which sensor-assay potency score (higher = more potent) is on record?
Answer: 0.245

Question: Which sensor-assay potency score (higher = more potent) does the source give for TAGACAAGGATCATGATGAGGC here?
Answer: 0.0762

Question: With TTGTACTCCAGCGCGCGGCTCA as the sequence, how does the sensor-assay potency score (higher = more potent) read?
Answer: -0.722

Question: For TGTCCGTTGACCTCTCTGGCAG, which sensor-assay potency score (higher = more potent) is on record?
Answer: -0.964

Question: TCGAGCGCCAGGTACACCTCGC was tested. Which sensor-assay potency score (higher = more potent) did it give?
Answer: -0.894

Question: With TTGAAATAGTGATTCTGTCTGC as the sequence, how does the sensor-assay potency score (higher = more potent) read?
Answer: 0.106

Question: TCCTGGTTGAGCTTGCACTGGG was tested. Which sensor-assay potency score (higher = more potent) did it give?
Answer: -0.653

Question: How did the sensor-assay potency score (higher = more potent) turn out when TTGGCGATCAGGTAGATGCGCA was run?
Answer: -0.201

Question: AAGATGGTGTAGATAACAGGGT was tested. Which sensor-assay potency score (higher = more potent) did it give?
Answer: -0.352

Question: With TTTTTGGTTCTCTAGTGTGTTC as the sequence, how does the sensor-assay potency score (higher = more potent) read?
Answer: -1.08

Question: AAATCTAGCAGGTCCATCTGGC was tested. Which sensor-assay potency score (higher = more potent) did it give?
Answer: -0.198

Question: How did the sensor-assay potency score (higher = more potent) turn out when TAACTTGAAATAGTGATTCTGT was run?
Answer: 0.986

Question: For TTGGAGTTGTACTCCAGCGCGC, which sensor-assay potency score (higher = more potent) is on record?
Answer: -0.762

Question: Which sensor-assay potency score (higher = more potent) does the source give for AACGCCAATGACCACAGCCAGC here?
Answer: -1.54

Biological target: ADRB1
Test: as above
Conditions: shRNA

Question: How did the sensor-assay potency score (higher = more potent) turn out when TTGGTGAGCGTCTGCAGCCGCG was run?
Answer: -1.38

Question: TCGCTGTCCGCCGCCGCCCCGC was tested. Which sensor-assay potency score (higher = more potent) did it give?
Answer: -1.6

Question: With TCCACTGAGGTCCACAGCTCGC as the sequence, how does the sensor-assay potency score (higher = more potent) read?
Answer: -1.74

Question: ACTGAGGTCCACAGCTCGCAGA was tested. Which sensor-assay potency score (higher = more potent) did it give?
Answer: -1.49

Question: With AAGAAGGAGCCGTACTCCCAGC as the sequence, how does the sensor-assay potency score (higher = more potent) read?
Answer: -1.16

Question: With TCGAGTCGCTGTCCGCCGCCGC as the sequence, how does the sensor-assay potency score (higher = more potent) read?
Answer: -1.38

Question: Which sensor-assay potency score (higher = more potent) does the source give for TTGAGCGCCTTCTGCTCGCGCA here?
Answer: -1.01

Question: With TCGTCGTCGTCGTCCGAGGCGG as the sequence, how does the sensor-assay potency score (higher = more potent) read?
Answer: -1.56

Question: TAGAAGGAGACTACGGACGAGG was tested. Which sensor-assay potency score (higher = more potent) did it give?
Answer: -0.754

Question: For ACACACAGGGTCTCGATGCTGG, which sensor-assay potency score (higher = more potent) is on record?
Answer: -0.4

Question: TTGAAGAAGACGAAGAGGCGGT was tested. Which sensor-assay potency score (higher = more potent) did it give?
Answer: 0.771

Question: With ACGCACAGCACGTCCACTGAGG as the sequence, how does the sensor-assay potency score (higher = more potent) read?
Answer: -1.84

Question: With ACGAAGTCGCAGCACTTGGGGT as the sequence, how does the sensor-assay potency score (higher = more potent) read?
Answer: -1.34

Question: TCGTCGTCGTCGTCGTCCGAGG was tested. Which sensor-assay potency score (higher = more potent) did it give?
Answer: -1.7

Question: How did the sensor-assay potency score (higher = more potent) turn out when TCCACTGCTGAGACAGCGGCTC was run?
Answer: -1.08

Question: How did the sensor-assay potency score (higher = more potent) turn out when TTGCGGAAGTCGGGGCTGCGGC was run?
Answer: -1.38

Question: TCTTCTTCACCTGCTTCTGGGC was tested. Which sensor-assay potency score (higher = more potent) did it give?
Answer: -0.965

Question: For TTGGTGACGAAGTCGCAGCACT, which sensor-assay potency score (higher = more potent) is on record?
Answer: -0.788

Question: With TTGGGGTCGTTGTAGCAGCGGC as the sequence, how does the sensor-assay potency score (higher = more potent) read?
Answer: -1.11

Question: TGTCGATCTTCTTCACCTGCTT was tested. Which sensor-assay potency score (higher = more potent) did it give?
Answer: 0.319

Question: With GACATCGTCGTCGTCGTCGTCC as the sequence, how does the sensor-assay potency score (higher = more potent) read?
Answer: -1.45
